Records with an inconclusive call do not appear. Active and inactive are the calls of the source. How the source made its calls, unless noted: active means hit-call score of the fitted dose curve at least 0.9, where 1 is the maximum; inconclusive means response in the unintended direction; inactive means score below 0.9.
Tests used:
[1] = read-out: TIMP1, TIMP1 (gene 7076); assay: LTEA_HepaRG_TIMP1: Life Technologies and Expression Analysis (LTEA) Assay for TIMP1 using HepaRG (AID 2283534; active means hit-call score of the fitted dose curve at least 0.9, where 1 is the maximum; inactive means score below 0.9;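 further: TaqMan qRT-PCR signal normalized to ACTB GAPDH and POLR2A housekeeping genes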); settings: mRNA level, 48 h; actives raise or lower the signal
Method in brief: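 TIMP1 induction or repression in HepaRG cells after 48 h chemical exposure (eight concentrations, highest 100 uM), assessed by normalized qRT-PCR with bidirectional fitting to DMSO controls.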

[2] = read-out: Tumor necrosis factor receptor 1 (TNFRSF1A), TNFRSF1A (gene 7132); assay: LTEA_HepaRG_TNFRSF1A: Life Technologies and Expression Analysis (LTEA) Assay for Tumor necrosis factor receptor 1 (TNFRSF1A) using HepaRG (AID 2283535; active means hit-call score of the fitted dose curve at least 0.9, where 1 is the maximum; inactive means score below 0.9); settings: mRNA level, 48 h; actives raise or lower the signal
Method in brief: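 Assay uses 48 h chemical treatment of differentiated HepaRG monolayers, tested in duplicate at eight concentrations from 100 uM downward in 0.5% DMSO. mRNA is normalized to ACTB, GAPDH and POLR2A, with induction or suppression fitted relative to vehicle.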

[3] = read-out: Cellular tumor antigen p53 (Homo sapiens) (UniProt P04637); assay: LTEA_HepaRG_TP53: Life Technologies and Expression Analysis (LTEA) Assay for Tumor Protein P53 (TP53) using HepaRG (AID 2283537; active means hit-call score of the fitted dose curve at least 0.9, where 1 is the maximum; inactive means score below 0.9); settings: mRNA level, 48 h; actives raise or lower the signal
Method in brief: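 TP53 transcript measured by qRT-PCR, normalized to three housekeeping genes, after 48 h treatment of human HepaRG cultures with chemicals from 100 uM downward in half-log steps (0.5% DMSO vehicle, serum-free induction medium). Up- or down-regulation fitted against DMSO.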

[4] = read-out: UDP glucuronosyltransferase (UGT1A1), UGT1A1 (gene 54658); assay: LTEA_HepaRG_UGT1A1: Life Technologies and Expression Analysis (LTEA) Assay for UDP glucuronosyltransferase (UGT1A1) using HepaRG (AID 2283538; active means hit-call score of the fitted dose curve at least 0.9, where 1 is the maximum; inactive means score below 0.9); settings: mRNA level, 48 h; actives raise or lower the signal
Method in brief: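 mRNA induction or loss of UGT1A1, by TaqMan qRT-PCR, in duplicate HepaRG wells after 48 h exposure to half-log dilutions topping at 100 uM; DMSO (0.5%) served as baseline.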

[5] = read-out: UDP glucuronosyltransferase (UGT1A6), UGT1A6 (gene 54578); assay: LTEA_HepaRG_UGT1A6: Life Technologies and Expression Analysis (LTEA) Assay for UDP glucuronosyltransferase (UGT1A6) using HepaRG (AID 2283539; active means hit-call score of the fitted dose curve at least 0.9, where 1 is the maximum; inactive means score below 0.9); settings: mRNA level, 48 h; actives raise or lower the signal
Method in brief: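 Measures mRNA change in HepaRG hepatic cells exposed 48 h to chemicals (eight-point, maximum 100 uM, 0.5% DMSO vehicle) in serum-free induction medium. Expression normalized to endogenous controls; DMSO served as negative control and baseline.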

[6] = read-out: X-box binding protein 1 (XBP1), XBP1 (gene 7494); assay: LTEA_HepaRG_XBP1: Life Technologies and Expression Analysis (LTEA) Assay for X-box binding protein 1 (XBP1) using HepaRG (AID 2283540; active means hit-call score of the fitted dose curve at least 0.9, where 1 is the maximum; inactive means score below 0.9); settings: mRNA level, 48 h; actives raise or lower the signal
Method in brief: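 Eight concentrations (half-log, highest 100 uM, 0.5% DMSO) tested in duplicate on HepaRG cells over 48 h in serum-free induction medium; qRT-PCR of XBP1 normalised to ACTB, GAPDH, POLR2A.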

[7] = LTEA_HepaRG_LDH_cytotoxicity: Cytotoxicity Assessment in the Life Technologies and Expression Analysis (LTEA) Assay (AID 2283563);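 on AC50: LDH activity released into spent culture medium as a marker of cell death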
Method in brief: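 Spent-medium LDH after 48 h chemical exposure of HepaRG cells in serum-free induction medium; eight concentrations, half-log dilutions from 100 uM, duplicate wells, fitted upward relative to 0.5% DMSO.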

[8] = TOX21_p53_BLA_p2_viability: Viability Assessment in the Tox21 HCT-116 p53 Agonism Beta-lactamase Assay, Phase 2 (AID 2283591);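 further: compound exposure lasted 16 h at 37 °C; actives lower the ATP signal meaning cytotoxicity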
Method in brief: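 HCT116 p53-bla cells, 4000/well, dosed after 5 h plating (217-fold dilution of DMSO stocks) and incubated 16 h at 37C. Viability taken as cellular ATP by CellTiter-Glo luminescence after 30 min RT; signal loss marks cytotoxicity.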

[9] = TOX21_p53_BLA_p3_viability: Viability Assessment in the Tox21 HCT-116 p53 Agonism Beta-lactamase Assay, Phase 3 (AID 2283593);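 further: cells exposed to compound for 16 h before reading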
Method in brief: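 HCT116 cells, 4000/well, dosed 5 h after plating by pin transfer (217-fold dilution from DMSO stock) and incubated 16 h at 37C, 5% CO2. Viability read as ATP luminescence with CellTiter-Glo after 30 min at room temperature.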

[10] = target: Cellular tumor antigen p53 (Homo sapiens) (UniProt P04637); assay: TOX21_p53_BLA_p5_ratio: Tox21 HCT-116 p53 Agonism Beta-lactamase Assay, Ratio, Phase 5 (AID 2283599)
Method in brief: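 HCT-116 p53-bla cells (4000/well) plated 5 h, dosed with compound (217-fold DMSO dilution) for 16 h at 37 C; CCF4-AM substrate 2 h at room temperature. Activity is the 460/530 nm emission ratio (405 nm excitation), fitted in gain-of-signal direction versus DMSO.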

[11] = Tanguay_ZF_120hpf_MORT_legacy: (Legacy) Oregon State University Tanguay Lab 120 Hour Post-fertilization zebrafish Assay for Mortality (AID 2283633);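 on AC50: fitted as increase in binary mortality versus DMSO negative control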
Method in brief: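 Single dechorionated Tropical 5D embryos were held with test chemical (0.64% DMSO final) from 6 to 120 hpf at 28C under foil. Deaths at 24 or 120 hpf were recorded as binary calls, analysed for increase over DMSO controls.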

[12] = Tanguay_ZF_120hpf_AXIS_legacy: (Legacy) Oregon State University Tanguay Lab 120 Hour Post-fertilization zebrafish Assay for Body Axis Malformation (AID 2283635);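 on AC50: potency for an increased fraction of larvae scored with body axis malformation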
Method in brief: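 Each dechorionated embryo was exposed alone from 6 hpf, with DMSO at 0.64% (vol/vol) and trimethyltin chloride 5 uM as positive control. Axis malformation was recorded at 120 hpf unless the embryo had died.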

[13] = Tanguay_ZF_120hpf_EYE_legacy: (Legacy) Oregon State University Tanguay Lab 120 Hour Post-fertilization zebrafish Assay for Eye Malformation (AID 2283636);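 further: binary presence or absence of eye malformation scored by brightfield in 120 hpf larvae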
Method in brief: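 5D wild-type embryos, pronase-dechorionated at 4 hpf; static exposure 6–120 hpf, 28C, dark; DMSO 0.64% final; 5uM trimethyltin chloride positive control. Binary eye-defect scoring at 120 hpf; dead embryos not scored.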

[14] = Tanguay_ZF_120hpf_SNOU_legacy: (Legacy) Oregon State University Tanguay Lab 120 Hour Post-fertilization zebrafish Assay for Snout Malformation (AID 2283637)
Method in brief: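 Binary brightfield scoring of snout malformation at 120 hpf. Dechorionated 5D wild-type embryos, one per well, static exposure from 6 hpf at 28C, sealed and dark; final DMSO 0.64% (vol/vol), DMSO as baseline; 5uM trimethyltin chloride positive control.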

[15] = target: Cellular tumor antigen p53 (Homo sapiens) (UniProt P04637); assay: TOX21_p53_BLA_p3_ratio: Tox21 HCT-116 p53 Agonism Beta-lactamase Assay, Ratio, Phase 3 (AID 2283596)
Method in brief: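 Cells were seeded at 4000/well, rested 5 h at 37C, then dosed with DMSO compound solutions (217-fold dilution) for 16 h. CCF4-AM substrate was loaded for 2 h at room temperature, and the 460/530 nm emission ratio was fitted for gain of signal versus DMSO.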

[16] = TOX21_p53_BLA_p4_viability: Viability Assessment in the Tox21 HCT-116 p53 Agonism Beta-lactamase Assay, Phase 4 (AID 2283597);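 further: hits lower the luminescence signal meaning cytotoxicity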
Method in brief: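 In this multiplexed secondary endpoint, HCT116 cells (4000 per well, compound at 5 h, 16 h treatment) received CellTiter-Glo after the beta-lactamase read. Luminescence after 30 min RT reflects ATP, and falling signal marks cytotoxicity.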

[17] = target: Cellular tumor antigen p53 (Homo sapiens) (UniProt P04637); assay: TOX21_p53_BLA_p4_ratio: Tox21 HCT-116 p53 Agonism Beta-lactamase Assay, Ratio, Phase 4 (AID 2283601)
Method in brief: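 HCT-116 p53 beta-lactamase reporter cells (4000/well) preincubated 5 h, then compound (217-fold dilution of DMSO stock) for 16 h at 37C. CCF4-AM substrate added 2 h at room temperature; 460/530 nm emission ratio fitted upward versus DMSO.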

[18] = Tanguay_ZF_120hpf_YSE_legacy: (Legacy) Oregon State University Tanguay Lab 120 Hour Post-fertilization zebrafish Assay for Yolk Sac Edema (AID 2283634)
Method in brief: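 Single dechorionated embryos were held in sealed plates at 28C with test chemical (0.64% DMSO final) from 6 hpf until 120 hpf. Edema of the yolk sac was then recorded as a binary endpoint; non-mortality endpoints were skipped for dead embryos.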

Chain of Cellular tumor antigen p53 (Homo sapiens) (P04637 whole entry, looked up): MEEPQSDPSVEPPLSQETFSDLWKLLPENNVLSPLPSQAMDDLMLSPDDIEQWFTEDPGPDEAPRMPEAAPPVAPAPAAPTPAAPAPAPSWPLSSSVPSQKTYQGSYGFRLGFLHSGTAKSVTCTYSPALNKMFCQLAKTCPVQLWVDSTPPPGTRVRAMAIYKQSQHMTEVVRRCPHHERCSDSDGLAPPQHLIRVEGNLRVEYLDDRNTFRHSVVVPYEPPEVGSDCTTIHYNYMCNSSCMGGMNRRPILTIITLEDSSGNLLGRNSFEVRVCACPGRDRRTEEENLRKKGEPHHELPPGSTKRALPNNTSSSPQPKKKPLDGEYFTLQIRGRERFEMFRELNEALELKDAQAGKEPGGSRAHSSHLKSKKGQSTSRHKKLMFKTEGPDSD

With CCOC(=O)C(C)Oc1ccc(Oc2nc3ccc(Cl)cc3o2)cc1 (stereo unspecified) the outcome [1] was “inactive”, the outcome [2] was “inactive” and the outcome [3] was “inactive”. The outcome [4] was “inactive”, the outcome [5] was “inactive” and the outcome [6] was “inactive”. The outcome [7] was “inactive”, the outcome [8] was “inactive” and the outcome [9] was “inactive”. For the same molecule, the outcome [10] was “inactive”, the outcome [11] was “inactive” and the outcome [12] was “inactive”. For the same molecule, the outcome [13] was “inactive” and the outcome [14] was “inactive”.

For C=CCOC(Cn1ccnc1)c1ccc(Cl)cc1Cl (stereo unspecified), the outcome [1] was “inactive”, the AC50 [2] was 77.8 µM (active) and the AC50 [3] was 12.2 µM (active). For the same molecule, the AC50 [4] was 77.5 µM (active), the AC50 [5] was 72.4 µM (active) and the outcome [6] was “inactive”. For the same molecule, the AC50 [11] was 13.8 µM (active), the outcome [12] was “inactive” and the outcome [13] was “inactive”. The AC50 [14] was 4.34 µM (active).

With CC(=O)S[C@@H]1CC2=CC(=O)CC[C@]2(C)[C@H]2CC[C@@]3(C)[C@@H](CC[C@@]34CCC(=O)O4)[C@H]12 the outcome [1] was “inactive”, the outcome [2] was “inactive” and the outcome [3] was “inactive”. The AC50 [4] was 72.2 µM (active), the AC50 [5] was 50 µM (active) and the AC50 [6] was 50 µM (active). The AC50 [7] was 79.1 µM (active), the outcome [9] was “inactive” and the outcome [15] was “inactive”. For the same molecule, the outcome [16] was “inactive”, the outcome [10] was “inactive” and the outcome [17] was “inactive”. The outcome [11] was “inactive”, the outcome [18] was “inactive” and the outcome [12] was “inactive”. The outcome [13] was “inactive” and the outcome [14] was “inactive”.

In the case of CCOC(=O)NCCOc1ccc(Oc2ccccc2)cc1, the outcome [1] is reported as “inactive”, the outcome [2] is reported as “inactive” and the AC50 [3] is reported as 82.8 µM (active). The outcome [4] was “inactive”, the outcome [5] was “inactive” and the outcome [6] was “inactive”. For the same molecule, the AC50 [7] was 82.2 µM (active), the outcome [8] was “inactive” and the outcome [9] was “inactive”. For the same molecule, the outcome [15] was “inactive”, the outcome [16] was “inactive” and the outcome [10] was “inactive”. For the same molecule, the outcome [17] was “inactive”, the outcome [11] was “inactive” and the outcome [12] was “inactive”. The outcome [13] was “inactive” and the outcome [14] was “inactive”.

For CCN(CC)C(=O)c1cccc(C)c1, the outcome [1] was “inactive”, the outcome [2] was “inactive” and the AC50 [4] was 16.5 µM (active). For the same molecule, the outcome [5] was “inactive”, the outcome [6] was “inactive” and the outcome [7] was “inactive”. The outcome [11] was “inactive”, the outcome [12] was “inactive” and the outcome [13] was “inactive”. For the same molecule, the outcome [14] was “inactive”.

For CCCCOCCOCCOCc1cc2c(cc1CCC)OCO2, the outcome [1] was “inactive”, the outcome [2] was “inactive” and the AC50 [4] was 3.72 µM (active). The outcome [5] was “inactive”, the outcome [6] was “inactive” and the outcome [7] was “inactive”. The AC50 [11] was 5.13 µM (active), the AC50 [12] was 25.5 µM (active) and the outcome [13] was “inactive”. The AC50 [14] was 7.01 µM (active).

With COC(=O)c1ccc(I)cc1S(=O)(=O)NC(=O)Nc1nc(C)nc(OC)n1 the outcome [1] was “inactive”, the outcome [2] was “inactive” and the outcome [3] was “inactive”. For the same molecule, the outcome [5] was “inactive”, the outcome [6] was “inactive” and the outcome [7] was “inactive”. For the same molecule, the outcome [8] was “inactive”, the outcome [9] was “inactive” and the outcome [16] was “inactive”. The outcome [10] was “inactive”, the outcome [17] was “inactive” and the outcome [11] was “inactive”. For the same molecule, the outcome [18] was “inactive” and the outcome [12] was “inactive”.

In the case of S=C([S-])NCCNC(=S)[S-].[Mn+2], the outcome [1] is reported as “inactive”, the AC50 [2] is reported as 3.32 µM (active) and the AC50 [4] is reported as 2.75 µM (active). The AC50 [5] was 3.64 µM (active), the AC50 [6] was 3.17 µM (active) and the AC50 [7] was 3.77 µM (active). For the same molecule, the outcome [11] was “inactive”, the outcome [13] was “inactive” and the outcome [14] was “inactive”.
